About 2,000 (36%) of roughly 5,500 compounds were called active. Not shown: some 18% with an inconclusive outcome. Rule as the data show it: active = normalized growth mostly below about 0.91 (no sharp cut-off); inconclusive = no clear call, values can overlap the other calls; inactive = mostly above about 0.92. Some of the results follow.
Assay: chemical genetic growth profiling, strain panel (AID 1159580);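 also: tested at 20 µM; growth read once vehicle control cultures reached saturation at 30 °C; 1 = growth at the plate median or of vehicle wells; lower values mean less growth of the strain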
Conditions: growth OD

Measured: normalized growth

COc1ccc(C(=O)CN2CCN(c3cc(C)nc4ccccc34)CC2)cc1
inactive: S. cerevisiae deletion strains, locus YAL013W, strain DEP1, hits give low values 1.01 | S. cerevisiae deletion strains, locus YBR229C, strain ROT2, hits give low values 1.01 | S. cerevisiae deletion strains, locus YCL061C, strain MRC1, hits give low values 1 | S. cerevisiae deletion strains, locus YDL101C, strain DUN1, hits give low values 0.968 | S. cerevisiae deletion strains, locus YDL134C, strain PPH21, hits give low values 0.994 | S. cerevisiae deletion strains, locus YDR150W, strain NUM1, hits give low values 0.982 | S. cerevisiae deletion strains, locus YEL061C, strain CIN8, hits give low values 0.979 | S. cerevisiae deletion strains, locus YGR078C, strain PAC10, hits give low values 1 | S. cerevisiae deletion strains, locus YHR030C, strain SLT2, hits give low values 0.905 | S. cerevisiae deletion strains, locus YHR087W, strain rtc3, hits give low values 0.994 | S. cerevisiae deletion strains, locus YJL187C, strain SWE1, hits give low values 1 | S. cerevisiae deletion strains, locus YJR043C, strain POL32, hits give low values 1 | S. cerevisiae deletion strains, locus YJR075W, strain HOC1, hits give low values 1.01 | S. cerevisiae deletion strains, locus YLR039C, strain RIC1, hits give low values 0.956 | S. cerevisiae deletion strains, locus YLR058C, strain SHM2 (second series), hits give low values 1.01 | S. cerevisiae deletion strains, locus YLR085C, strain ARP6, hits give low values 0.987 | S. cerevisiae deletion strains, locus YLR262C, strain YPT6, hits give low values 0.942 | S. cerevisiae deletion strains, locus YML094W, strain GIM5, hits give low values 0.957 | S. cerevisiae deletion strains, locus YMR219W, strain ESC1, hits give low values 0.997 | S. cerevisiae deletion strains, locus YMR263W, strain SAP30, hits give low values 1.04 | S. cerevisiae deletion strains, locus YMR307W, strain GAS1, hits give low values 1.09 | S. cerevisiae deletion strains, locus YNL153C, strain GIM3, hits give low values 1.01 | S. cerevisiae deletion strains, locus YNL298W, strain CLA4 (second series), hits give low values 0.975 | S. cerevisiae deletion strains, locus YNL322C, strain KRE1, hits give low values 0.998 | S. cerevisiae deletion strains, locus YNR030W, strain Alg12, hits give low values 0.994 | S. cerevisiae deletion strains, locus YOL006C, strain TOP1, hits give low values 0.995 | S. cerevisiae deletion strains, locus YPL055C, strain LGE1, hits give low values 1.01 | S. cerevisiae deletion strains, locus YPL241C, strain CIN2, hits give low values 1.05 | S. cerevisiae deletion strains, locus YPR135W, strain CTF4, hits give low values 0.944 | S. cerevisiae strains, strain wild type, hits give low values 1

Reference: PubChem BioAssay AID1159580 (chemical genetic matrix, 2015)
